Screen size: about 1,300 compounds; about 380 (29%) were called active. Another 37% or so got no clear call; they are omitted. Calls come from the whole dose curve; as a rule, active = well fitted inhibition curve with a large enough effect; inconclusive = small, poorly fitted or top-dose-only effect; inactive = flat fitted curve, though single readings scatter. Some of the results follow. A call without a number means that no potency is given here.
Potency is the fitted concentration of half-maximal effect.

The target in this assay is Thyrotropin receptor (Homo sapiens) (UniProt P16473). Kind of assay: qHTS for antagonists of the Thyroid Stimulation Hormone Receptor: Hit Validation in Primary Screen. Note: nearly all actives have a fitted effect of over 80% in size. The note with it: TSHR-expressing cells, cAMP antagonist mode; series mostly up to 58 µM. The method, boiled down: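 TSHR-expressing cells were pretreated with compound, then stimulated with TSH at EC80 (4nM final) for 2 hours at 37 deg C. Cellular cAMP measured by competitive HTRF (anti-cAMP cryptate, cAMP-d2) after 30 min at room temperature.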
Chain of Thyrotropin receptor (Homo sapiens) (P16473 whole entry, looked up): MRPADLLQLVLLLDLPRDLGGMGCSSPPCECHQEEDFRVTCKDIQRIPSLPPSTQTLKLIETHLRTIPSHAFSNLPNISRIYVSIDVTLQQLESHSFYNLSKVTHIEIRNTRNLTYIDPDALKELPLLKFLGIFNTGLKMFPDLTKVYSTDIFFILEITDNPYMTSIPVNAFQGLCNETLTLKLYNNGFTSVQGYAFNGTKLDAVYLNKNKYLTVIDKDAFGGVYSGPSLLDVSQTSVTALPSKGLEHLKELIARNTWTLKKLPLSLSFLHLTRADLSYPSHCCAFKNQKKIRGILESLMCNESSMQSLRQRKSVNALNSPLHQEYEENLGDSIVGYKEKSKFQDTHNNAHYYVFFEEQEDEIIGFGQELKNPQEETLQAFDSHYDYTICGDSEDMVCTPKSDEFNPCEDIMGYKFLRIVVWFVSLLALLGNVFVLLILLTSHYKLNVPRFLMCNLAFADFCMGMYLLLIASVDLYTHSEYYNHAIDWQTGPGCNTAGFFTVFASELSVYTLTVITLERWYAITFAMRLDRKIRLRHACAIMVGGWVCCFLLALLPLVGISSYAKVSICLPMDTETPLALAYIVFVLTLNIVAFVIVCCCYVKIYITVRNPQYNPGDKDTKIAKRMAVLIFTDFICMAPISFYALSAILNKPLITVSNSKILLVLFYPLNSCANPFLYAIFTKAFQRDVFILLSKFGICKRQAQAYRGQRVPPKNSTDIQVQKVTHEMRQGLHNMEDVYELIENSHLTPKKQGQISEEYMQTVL
As for `COC(CNC(=O)c1cn(C)c2ccc(S(=O)(=O)N3CCOCC3)cc2c1=O)OC`, the Potency entry is “inactive”.

Take `Cn1nnnc1SCC1=C(C(=O)O)N2C(=O)C(NC(=O)C3CC3c3ccccc3)C2SC1` (stereo unspecified): the Potency result was “inactive”.

In the case of `COc1ccc(CN(C)C(=O)COC(=O)c2ccc(-c3ccccc3)cc2)c(OC)c1OC`, the Potency was 23.9 µM (active).

Consider `COc1ccc(OC)c2c1C(=O)C(Cl)=C(Cl)C2=O`, for which the Potency was 33.8 µM (active).

As to `CNC(=S)n1cnc(N)n1`, the Potency entry is “inactive”.

For the molecule `Nc1nc(SCC(=O)Nc2ccc([N+](=O)[O-])cc2)[nH]c(=O)c1NC(=O)c1ccc(Br)cc1`, the Potency result is “inactive”.

On to `O=[N+]([O-])c1ccc(Sc2cccc[n+]2[O-])c2nonc12`, for which the Potency is 8.49 µM (active).

With `CSCC[C@H](NC(=O)c1ccc(Cl)c(S(=O)(=O)N2CCCC2)c1)c1nc2ccccc2[nH]1`, the Potency entry was “inactive”.

On to `O=[N+]([O-])c1ccc(NC(=S)NCCc2ccc(F)cc2)cc1`, for which the Potency was 9.53 µM (active).

In the case of `COc1ccc(-c2cc(-c3nc4ccccn4c3NCc3ccccc3)ccc2OC)cc1`, the Potency was 2.69 µM (active).

For `CN(C(=O)CN1C(=O)/C(=C/c2ccccc2Cl)SC1=S)C1CCS(=O)(=O)C1` (stereo unspecified), the Potency result was “inactive”.

With `Cc1ccc(S(=O)(=O)/N=C2\C=C(Nc3cccc(C(=O)O)c3)C(=O)c3ccccc32)c(C)c1`, the Potency is 30.1 µM (active).

In the case of `O=C(COC(=O)c1ccccc1C(=O)c1ccc(Cl)c([N+](=O)[O-])c1)NC1CCCCCC1`, the Potency was 23.9 µM (active).

As to `CCCN1C(=O)c2ccc(C(=O)Nc3cc(C)ccc3O)cc2C1=O`, the Potency result is “inactive”.

In the case of `O=C(NC(=S)Nc1ccccc1)c1cc(-c2ccccc2)nc2ccccc12`, the Potency entry is “inactive”.

In the case of `O=C(COc1ccc(-c2ccccc2)cc1)Nc1cccnc1`, the Potency is 37.9 µM (active).

As for `COc1cc(NS(=O)(=O)c2ccc(C)cc2C)cc(OC)c1OC`, the Potency is 37.9 µM (active).

For `CCOc1ccc(-n2c(SCC(=O)Nc3cc(C)on3)nc3c(c2=O)SCC3)cc1`, the Potency entry is “inactive”.

In the case of `O=C(c1cc(COc2cccc3cnccc23)on1)N1CCCC(CCCO)C1` (stereo unspecified), the Potency is 13.5 µM (active).

Regarding `COc1ccc(NC(=O)CSc2nc3[nH]c(=O)[nH]c(=O)c3s2)cc1OC`, the Potency entry is “inactive”.

Consider `CN(c1ccccc1)S(=O)(=O)c1ccc(NC(=O)c2nc(S(C)(=O)=O)ncc2Cl)cc1`, for which the Potency is 21.3 µM (active).

For `O=C(/C=C/c1ccc(OCCCF)cc1)Nc1ccnc(-c2ccncc2)n1`, the Potency entry is “inactive”.

Consider `O=C1c2cccc3c(O)ccc(c23)C(=O)N1c1ccc(Cl)cc1`, for which the Potency was 30.1 µM (active).

Take `CCN(C(=O)CSc1nnc(-c2ccccc2)o1)c1c(N)n(Cc2ccccc2)c(=O)[nH]c1=O`: the Potency result is “inactive”.

Turning to `CN(C)S(=O)(=O)c1ccc(C(=O)Nc2nc(-c3cccs3)cs2)cc1`, the Potency is 19 µM (active).

As for `CC(C)CC(=O)NC(NC(=S)Nc1sc2c(c1C#N)CCCC2)C(Cl)(Cl)Cl` (stereo unspecified), the Potency was 23.9 µM (active).

As to `CC(C)C1Nc2c(O)cc(Cl)c([N+](=O)[O-])c2C2C=CCC21` (stereo unspecified), the Potency is 8.49 µM (active).

As to `O=c1cc(C(F)(F)F)[nH]c2ccc(OC(F)(F)F)cc12`, the Potency was 9.53 µM (active).

As for `CCN(c1ccccc1)S(=O)(=O)c1ccc(NC(=O)c2nc(S(C)(=O)=O)ncc2Cl)cc1`, the Potency was 26.9 µM (active).

In the case of `O=C1C=C(c2ccc(Cl)c(C(F)(F)F)c2)C[C@@H](c2ccc(F)cc2)C1`, the Potency result is “inactive”.

Regarding `CCCCNC(=O)CC1C(=O)N(Cc2ccccc2)C(C)c2nc3ccccc3n21` (stereo unspecified), the Potency result is “inactive”.

`Cc1cccc(-c2noc(CN(C)C(=O)c3ccco3)n2)c1`: the Potency entry was “inactive”.

For `COc1cc(OC)c(NC(=O)Cn2cnc3sc(C)c(S(=O)(=O)N4CCOCC4)c3c2=O)cc1Cl`, the Potency result is “inactive”.

As for `Cc1ccc(CNS(=O)(=O)c2ccc(CN3C(=O)c4cccnc4C3=O)s2)o1`, the Potency entry is “inactive”.

Regarding `COc1ccc(C(=O)Nc2ccc(Cl)c(S(=O)(=O)Nc3ccccc3OC)c2)cc1`, the Potency was 12 µM (active).

As to `Cc1c(Nc2cc(Cl)c3nonc3c2[N+](=O)[O-])c(=O)n(-c2ccccc2)n1C`, the Potency was 26.9 µM (active).

As for `N#Cc1cccc(NC(=O)COC(=O)c2cc(S(=O)(=O)Nc3ccccc3Cl)ccc2O)c1`, the Potency was 12 µM (active).

Regarding `COc1ccc(-n2c(SCC(=O)Nc3cc(C)on3)nc3c(c2=O)SCC3)cc1OC`, the Potency result is “inactive”.

On to `Cc1cc(C(=O)NC2CCCc3c2cnn3-c2ccc(C(C)(C)C)cc2)nn1C` (stereo unspecified), for which the Potency is 30.1 µM (active).

Take `COc1cc2ccccc2cc1C(=O)N1CCCC1`: the Potency entry is “inactive”.

For the molecule `Cc1onc(-c2ccccc2)c1NC(=O)N(Cc1ccccc1)C(C)C`, the Potency entry was “inactive”.

Take `Cc1ccc(-c2nnc(SCC(=O)NC3CCCC3)n2C)cc1`: the Potency result was “inactive”.

As for `COc1ccc(CCNC2=C(Cl)C(=O)N(CCc3ccc(OC)c(OC)c3)C2=O)cc1OC`, the Potency is 21.3 µM (active).

Take `COC(=O)c1ccc(/C(O)=C(\C#N)c2nc3ccccc3s2)cc1`: the Potency was 15.1 µM (active).

Turning to `CC(C)Oc1ccc(C(=O)Nc2ccc(Cl)c(S(=O)(=O)Nc3ccc(Cl)cc3)c2)cc1`, the Potency was 21.3 µM (active).

Turning to `O=C(NCCS(=O)(=O)N1CCN(c2ccccc2)CC1)C1CC(=O)N(c2ccccc2)C1` (stereo unspecified), the Potency entry is “inactive”.

In the case of `COc1ccc(CCNC2=C(Cl)C(=O)N(CCc3ccccc3)C2=O)cc1OC`, the Potency was 26.9 µM (active).

As to `COc1ccc2cc(/C=C3\SC(=S)NC3=O)c(N3CCOCC3)nc2c1`, the Potency is 3.38 µM (active).

As for `N/C(=N\OC(=O)Nc1ccccc1)c1cccc(C(F)(F)F)c1`, the Potency result is “inactive”.

In the case of `CCS(=O)(=O)c1ncc(Cl)c(C(=O)Nc2ccc(S(=O)(=O)N(C)c3ccccc3)cc2)n1`, the Potency is 19 µM (active).

With `N#CC1=C(N)NC(SCc2ccc(Br)cc2)=C(C#N)C12CCCCC2`, the Potency is 23.9 µM (active).

As for `Cc1ccc(CCC(=O)NCc2ccccc2)o1`, the Potency entry is “inactive”.

Take `COc1ccc(F)cc1CN1CCN(C(=O)CCC(=O)Nc2nnc(CC(C)C)s2)CC1`: the Potency result is “inactive”.

`CCN(c1cccc(C)c1)S(=O)(=O)c1cn(CC(=O)OC)c2ccc([N+](=O)[O-])cc12`: the Potency result is “inactive”.

On to `O=C(CSc1nnc(NC(=O)c2cccc(Br)c2)s1)NCC1CCCO1` (stereo unspecified), for which the Potency entry is “inactive”.

For the molecule `Cc1ccc(NC(=O)Nc2ccc3c(c2)OCO3)c(OC(F)F)c1`, the Potency result is “inactive”.

For the molecule `CN1/C(=C/C(=O)c2nc(S(C)(=O)=O)ncc2Cl)C(C)(C)c2ccccc21`, the Potency was 21.3 µM (active).

In the case of `CCOc1ccc(-c2csc(/C(C#N)=C\c3ccc(O)c([N+](=O)[O-])c3)n2)cc1`, the Potency is 6.01 µM (active).

As to `Cc1ccccc1-n1nnnc1SC1CCOC1=O` (stereo unspecified), the Potency result was “inactive”.

Turning to `O=C(NC(Nc1nc2ccc([N+](=O)[O-])cc2s1)(C(F)(F)F)C(F)(F)F)c1cccnc1`, the Potency is 7.57 µM (active).

With `N#Cc1nc(-c2ccccc2)oc1N1CCN(C(=O)c2ccco2)CC1`, the Potency result was “inactive”.

On to `CSC1=NSC2=NC(=O)/C(=C\c3coc4ccccc4c3=O)C(=N)N12`, for which the Potency was 2.69 µM (active).

As for `Cc1ccc(OCc2nnc(NC(=O)c3cccnc3)s2)cc1`, the Potency result is “inactive”.

On to `Cc1ccc(S(=O)(=O)N2CCCC(C(=O)NC3CCCC3)C2)cc1Cl` (stereo unspecified), for which the Potency result was “inactive”.

As for `O=C(N[C@H]1C/C=C\C(c2ccc(F)cc2)N(Cc2ccccc2)C(=O)C1)OCC1c2ccccc2-c2ccccc21` (stereo partly specified), the Potency result is “inactive”.

Turning to `O=[N+]([O-])c1ccc(S(=O)(=O)c2ccccc2)nc1`, the Potency is 37.9 µM (active).

In the case of `Cc1nnc(Sc2cc(NCCCO)c([N+](=O)[O-])c3nonc23)s1`, the Potency was 33.8 µM (active).

For `Cn1c2c(c(=O)n(C)c1=O)C(C(F)(F)F)(C(F)(F)F)N=C(c1ccc(Cl)cc1)N2`, the Potency is 19 µM (active).

In the case of `CCOc1cc(S(=O)(=O)n2cnc(C)c2)ccc1Cl`, the Potency entry is “inactive”.

For the molecule `CC1CN(C(=O)CCn2c(=O)oc3ccccc32)CC(C)O1` (stereo unspecified), the Potency result was “inactive”.

With `O=c1[nH]cccc1-c1nc2ccccc2n1Cc1ccc(F)cc1`, the Potency result is “inactive”.

In the case of `Cc1cc(=O)oc2ccc(OCc3ccccc3)cc12`, the Potency entry was “inactive”.

On to `S=C(Nc1ccc(Oc2ccccc2)cc1)NC1CCCCCC1`, for which the Potency is 12 µM (active).

With `C=C(C)C(=O)OCC(O)COc1ccc(C(C)(C)c2ccc(OCC(O)COC(=O)C(=C)C)cc2)cc1` (stereo unspecified), the Potency was 21.3 µM (active).

For the molecule `NC(=O)c1cc(S(=O)(=O)NCc2ccc(F)cc2)cs1`, the Potency entry is “inactive”.

Turning to `CC(Sc1nn(-c2ccc(F)cc2)c(=S)s1)C(=O)c1c(N)n(C)c(=O)n(C)c1=O` (stereo unspecified), the Potency was 37.9 µM (active).

For the molecule `Cn1c(CNC(=O)c2ccc(Cl)cc2)nnc1SCC(=O)NC1CCCC1`, the Potency result was “inactive”.

Take `CC(C)(C)OC(=O)N1CCC(CC2CC(c3cccc(Br)c3)=NO2)(C(=O)NCC2CCCCC2)CC1` (stereo unspecified): the Potency result is “inactive”.

In the case of `CN(C)c1ccc(N/C=C/C(=O)C(F)(F)F)cc1`, the Potency result is “inactive”.

Take `COc1cccc(COc2cc3ccccc3nc2C)c1`: the Potency was 23.9 µM (active).

`Cc1ccc(CCNC(=O)C2CC(c3cc(C(F)(F)F)cc(C(F)(F)F)c3)=NO2)cc1` (stereo unspecified): the Potency result is “inactive”.

Turning to `CCOC(=O)Cn1c(=NC(=O)CSC(C)=O)sc2ccccc21`, the Potency entry is “inactive”.

As to `O=C(CCc1ccccc1)N1CCN(Cc2ccc(F)cc2Cl)CC1`, the Potency result is “inactive”.

`COc1ccc(NS(=O)(=O)c2cc(-c3cnc(C4CC4)o3)ccc2C)cc1`: the Potency is 26.9 µM (active).

Take `COc1ccc(/C=C/C(=O)c2ccc(NS(=O)(=O)c3ccc(C)cc3)cc2)cc1O`: the Potency was 23.9 µM (active).

For the molecule `CC(C)Nc1ncnc2c1nnn2Cc1ccccc1`, the Potency result was “inactive”.

On to `N#C/C(=N\Nc1ccc(Cl)c(Cl)c1)C(=O)C1CC1`, for which the Potency is 6.01 µM (active).

For `OCCSc1nnc(Nc2ccccc2)s1`, the Potency result is “inactive”.

`O=C(Nc1cccc(Cl)c1)Nc1ccc(Br)cc1F`: the Potency was 21.3 µM (active).

`O=C(Nc1nc(-c2cccs2)cs1)c1cccc(S(=O)(=O)N2CCCCCC2)c1`: the Potency result is “inactive”.

On to `COc1ccc(C(C(=O)NC(C)(C)C)N(CCc2ccccc2)C(=O)CCC(=O)Nc2cc(C)on2)cc1` (stereo unspecified), for which the Potency result was “inactive”.

For the molecule `COc1cccc(OCC(O)CN2CC(C)CC(C)C2)c1` (stereo unspecified), the Potency entry is “inactive”.

As for `CC1CCc2c(sc(NC(=O)c3ccco3)c2C(=O)O)C1` (stereo unspecified), the Potency entry is “inactive”.

In the case of `CCOC(=O)C1=C(C)Nc2ccccc2N=C1NC(=O)c1cc(C)on1`, the Potency result was “inactive”.

With `O=c1nc(/C=C/c2ccccc2C(F)(F)F)cc(C(F)(F)F)[nH]1`, the Potency entry was “inactive”.

For `COc1cccc(CNC(=O)CCCC(=O)NC(C)CCc2ccccc2)c1` (stereo unspecified), the Potency result was “inactive”.

(Values after PubChem BioAssay AID602292 (National Center for Advancing Translational Sciences (NCATS), 2012).)
